This is a sample that favours compounds with a hit; in the whole collection about 5.8% have one here.
uPA generation: qHTS for Inhibitors of Cell Surface uPA Generation; AID 540303, 2011; cell surface uPA generation assay, qHTS; Potency, µM (doses to about 38.3 µM), for the others: top-dose activity change, negative = inhibition, usual class: inhibitors; 0.31% of 330,000 active; active = well fitted inhibition curve with a large enough effect; inconclusive = small, poorly fitted or top-dose-only effect; inactive = no such curve, though single readings can be large or run the other way; tested in mouse RAW 264.7 cells; note: potency is the fitted concentration of half-maximal effect; % is set by controls: 0 for no effect and ±100 for the full control effect; nearly all actives have a fitted effect of over 55% in size
RORg inh: qHTS for inhibitors of ROR gamma transcriptional activity; Potency, µM (highest dose often 53.6 µM), for inactives: at the top dose activity change, negative = inhibition, hits mostly inhibitors; 5.4% of 310,000 active; Drosophila S2 Gal4-RORgamma UAS-luciferase reporter, 20 h; AID 2551, 2010; Nuclear receptor ROR-gamma (Mus musculus), P51450; note: potency is the fitted concentration of half-maximal effect; % is set by controls: 0 for no effect and ±100 for the full control effect; nearly all actives have a fitted effect of over 60% in size
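Drosophila Schneider cells stably carrying a metallothionein-driven Gal4 DBD–ROR gamma fusion and a UAS-Photinus luciferase reporter were exposed to compound for 1 hr, then induced with copper sulfate (700 uM final) for 20 hr at ambient temperature before luminescence reading.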
TRPV1 potentiator: HTS Assay for Compounds that Act as Potentiators of the Vanilloid Receptor 1; potentiation, % at 8.33 µM; Transient receptor potential cation channel subfamily V member 1 (Homo sapiens), Q8NER1; TRPV1-expressing cells, Fluo-8 calcium influx, capsaicin EC20 potentiation; AID 540277, 2011; 0.02% of 320,000 active; in the data active = potentiation above about 80%; inconclusive = between about 30% and that limit; note: 0% is about no effect
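Fluo-8 calcium influx in TRPV1-expressing cells, kinetic read (ex 480/em 520 nm). Compound added and read 3 min for agonist activity, followed by capsaicin at EC20 final and 2 min further read for enhancement.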
TRPV1 agonist: HTS Assay for Compounds that Act as Agonists of the Vanilloid Receptor 1; Transient receptor potential cation channel subfamily V member 1 (Homo sapiens), Q8NER1; TRPV1-expressing cells, Fluo-8 calcium influx, agonist mode; activation, % at 8.33 µM; 0.19% of 320,000 active; AID 540275, 2011; in the data active = activation above about 80%; inconclusive = between about 30% and that limit; note: 0% is about no effect
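Fluo-8 calcium influx in TRPV1-expressing cells, kinetic read (ex 480/em 520 nm). Compound added and read 3 min for agonist activity, followed by capsaicin at EC20 final and 2 min further read for enhancement.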
Gal4-VP16 FLuc: VP16 counterscreen qHTS for inhibitors of ROR gamma transcriptional activity; 3.5% of 310,000 active; AID 2546, 2010; Potency, µM (titrated, usually from 53.6 µM), without a hit: top-dose activity, negative = inhibition, most hits filed as inhibitors; Drosophila S2 Gal4-VP16 UAS-luciferase, luminescence, 20 h;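 note: Gal4-VP16 expression switched on by copper sulfate through the metallothionein promoter; potency is the fitted concentration of half-maximal effect; % is set by controls: 0 for no effect and ±100 for the full control effect; nearly all actives have a fitted effect of over 50% in size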
* marks the source's active call; other numbers are inactive results; ? = inconclusive; nt = no result given. Unless noted, calls come from the whole dose curve; as a rule, active = well fitted curve in the direction sought with a large enough effect; inconclusive = small, poorly fitted or top-dose-only effect, or another doubt; inactive = no such curve, though single readings can be large; an effect the other way counts as inactive or inconclusive.

SMILES	uPA generation	RORg inh	TRPV1 potentiator	TRPV1 agonist	Gal4-VP16 FLuc
Cc1ccc(-c2nnc(-c3ccccc3)o2)cc1	-5.4%	?	7.6	2.7	10µM*
C/C(=N/NC(=O)c1ccc2c(c1)OCO2)c1ccc(NC(=O)C(F)(F)F)cc1	2.2%	-44.7%	-10.9	?	-3.8%
COc1ccc(-c2cn[nH]c2-c2ccc(OC)cc2O)cc1	-1.3%	?	-8.3	2.5	20µM*
COc1cc(/C=N/NC(=O)C(=O)NCC2CCCO2)ccc1O (stereo unspecified)	-5.7%	-2.9%	15.0	-3.3	1.3%
CCOc1cc(NC(=O)c2ccccc2OC)c(OCC)cc1NC(=O)c1ccccc1	3.8%	27.0%	?	11.5	-15.7%
COC(=O)CNC(=O)CCCCC(=O)NCC(=O)OC	nt	2.3%	-4.7	-2.1	2.4%
Cc1ccc(/C=N/NC(=O)c2ccc(-n3cnnn3)cc2)cc1	-2.6%	nt	-10.2	80.2*	nt
O=C(Nc1nc2ccccc2n1CCN1CCOCC1)c1ccc(COc2ccccc2Br)o1	0.3%	2µM*	6.0	0.2	5.62µM*
Cn1cccc1/C=N/NC(=O)Cc1cccc2ccccc12	-2.1%	?	-7.2	5.8	14.1µM*
O=C(NC(=S)NNC(=O)c1ccccc1O)c1ccc([N+](=O)[O-])cc1	?	2.1%	7.8	-4.2	3.8%
S=C(NCCc1ccccn1)Nc1ccc(Cl)cc1	4.5%	6.31µM*	3.3	3.5	?
CCN(CC)c1ccc(/C=N/NC(=O)Nc2nonc2N)cc1	-2.8%	7.08µM*	8.0	-8.6	-99.1%
O=C(NNC(=S)NC(=O)c1ccc(Br)cc1)c1ccc([N+](=O)[O-])cc1	-14.5%	11.2µM*	0.0	-2.9	?
COc1ccc(CCOC(=O)c2cccc(NC(C)=O)c2)cc1	-10.8%	9.4%	-10.2	?	27.0%
C=C(C)CNC(=S)NNC(=O)CCn1c2ccc(Cl)cc2c2cc(Cl)ccc21	1.0%	0.631µM*	-9.3	6.1	0.501µM*
Cc1cccc(NC(=S)N/N=C/c2c[nH]c3ccccc23)c1	-12.4%	2.51µM*	16.6	-6.3	5.62µM*
O=C(Nc1nnc(C2=COCCO2)o1)c1cccc([N+](=O)[O-])c1	4.3%	1µM*	-9.6	1.9	3.98µM*
C/C(=N\NC(=O)C1CC1)c1ccc(OC(F)F)cc1OC(F)F	-1.1%	?	-6.2	4.3	-22.6%
O=C(Cc1ccc(Br)c2ccccc12)N/N=C/c1ccccn1	-6.8%	7.94µM*	1.9	6.1	-19.0%
C=CCn1c(-c2ccc(Cl)cc2)cnc1SC(C)C(N)=O (stereo unspecified)	6.4%	7.94µM*	-6.0	-1.7	?
O=C(NCCc1ccccc1)c1ccccc1F	-5.9%	?	-25.8	?	?
CCn1c(=S)[nH]c2ccccc21	-4.3%	?	2.1	1.4	?
C/C(=N\NC(=O)c1ccccc1)c1ccc2c(c1)OCO2	nt	20.1%	-1.1	1.6	?
O=C(Nc1nc2ccc(F)cc2s1)C1=COCCO1	-6.4%	nt	-20.2	?	nt
Cc1oc2c(c1C(=O)NCc1cccnc1)C(=O)c1ccccc1C2=O	?	?	5.6	-2.3	4.47µM*
Cc1ccc(-c2cc(-c3ccc(F)cc3)n[nH]2)c(O)c1	3.0%	5.62µM*	-1.3	-0.1	7.08µM*
COc1cccc(/C=C/C(=O)OCC(=O)NCCC2=CCCCC2)c1	-1.4%	-1.9%	0.0	10.6	5.7%
CCSc1nnc(NC(=O)CSc2nccn2-c2cccc(C)c2)s1	1.1%	11.2µM*	?	2.2	?
CCOc1cccc(/C=C/c2ccc3cccc(O)c3n2)c1OC	-1.4%	2.82µM*	11.7	3.9	12.6µM*
